Measurements published in publication PMC10812921, “Transcriptional Coactivator BOB1 (OBF1, OCA-B) Modulates the Specificity of DNA Recognition by the POU-Domain Factors OCT1 and OCT2 in a Monomeric Configuration”.

How the values were obtained:
[1] = target: POU1 (OCT1 POU domain) (human, UniProt P14859 260-458); test: EMSA-SELEX-seq; no BOB1; 20 mM Tris-HCl pH 7.6, 140 mM NaCl, 10% glycerol, 0.5 mM EDTA, 0.05% Triton X-100, 0.1 mg/mL BSA, 0.1 mg/mL poly(dI-dC), 5 mM DTT, room temperature, 20 min; high values mean tight binding; settings: protein: recombinant; dsDNA, one strand shown
POU1 (OCT1 POU domain), sequence (P14859 260-458): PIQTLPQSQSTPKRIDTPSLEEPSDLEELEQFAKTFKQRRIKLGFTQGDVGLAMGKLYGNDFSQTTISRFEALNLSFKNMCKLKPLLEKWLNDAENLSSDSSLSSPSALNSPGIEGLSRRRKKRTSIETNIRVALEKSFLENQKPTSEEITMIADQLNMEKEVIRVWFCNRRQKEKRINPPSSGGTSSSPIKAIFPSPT
Procedure, shortened: (§1)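 Binding preference is reported as the percentage of sequenced 8-mers that match a motif pattern. Tagged POU-domain proteins were made in E. coli BL21, purified under denaturing conditions and renatured. A 30 ng portion was combined with 300 ng of a PCR-amplified double-stranded random 35-nt library, with or without 28 ng coactivator protein, in 20 μL Tris–HCl pH 7.6 binding buffer for 20 min at RT. Complex bands were excised from native 6% PAGE, eluted and PCR-amplified over four rounds before Illumina sequencing.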

[2] = target: T1, POU2 (OCT2 POU domain) (human, UniProt P09086 175-386); test: as above; settings: protein: recombinant; dsDNA, one strand shown
T1 sequence: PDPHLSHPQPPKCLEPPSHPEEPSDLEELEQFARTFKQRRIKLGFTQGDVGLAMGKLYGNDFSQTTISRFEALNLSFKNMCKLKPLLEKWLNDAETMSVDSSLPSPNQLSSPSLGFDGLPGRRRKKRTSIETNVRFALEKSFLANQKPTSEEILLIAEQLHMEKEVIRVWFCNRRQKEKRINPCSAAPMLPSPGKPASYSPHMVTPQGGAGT
Procedure, shortened: as §1

[3] = target: POU1 (OCT1 POU domain);BOB1 (OBF1, OCA-B) (human;human, UniProt P14859;Q16633 260-458;1-256, |); test: EMSA-SELEX-seq; with BOB1 (ternary complex band); 20 mM Tris-HCl pH 7.6, 140 mM NaCl, 10% glycerol, 0.5 mM EDTA, 0.05% Triton X-100, 0.1 mg/mL BSA, 0.1 mg/mL poly(dI-dC), 5 mM DTT, room temperature, 20 min; high values mean tight binding; settings: protein: recombinant;recombinant; copies: 1;1; dsDNA, one strand shown
Procedure, shortened: as §1

[4] = target: T2, POU2 (OCT2 POU domain);BOB1 (OBF1, OCA-B) (human;human, UniProt P09086;Q16633 175-386;1-256, |); test: as above; settings: protein: recombinant;recombinant; copies: 1;1; dsDNA, one strand shown
T2 sequence 1: T1 sequence
T2 sequence 2: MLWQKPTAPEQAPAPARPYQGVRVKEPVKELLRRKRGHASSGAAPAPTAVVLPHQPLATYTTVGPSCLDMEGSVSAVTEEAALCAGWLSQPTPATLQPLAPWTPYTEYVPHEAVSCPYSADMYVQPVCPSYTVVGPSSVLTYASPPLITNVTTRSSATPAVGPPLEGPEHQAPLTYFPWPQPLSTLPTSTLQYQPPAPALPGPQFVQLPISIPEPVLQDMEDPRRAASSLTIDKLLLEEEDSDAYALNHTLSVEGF
Procedure, shortened: as §1

Row | Sequence | binding signal [1] | binding signal [2] | binding signal [3] | binding signal [4]
1 | ATCTCAAA | 0.0435 % of ANNNNAAN 8-mers | 0.0443 % of ANNNNAAN 8-mers | 0.0574 % of ANNNNAAN 8-mers | 0.038 % of ANNNNAAN 8-mers
2 | ACGCTAAG | 0.0202 % of ANNNNAAN 8-mers | 0.0167 % of ANNNNAAN 8-mers | 0.0242 % of ANNNNAAN 8-mers | 0.0231 % of ANNNNAAN 8-mers
3 | ACCTTAAG | 0.0198 % of ANNNNAAN 8-mers | 0.0219 % of ANNNNAAN 8-mers | 0.0187 % of ANNNNAAN 8-mers | 0.0281 % of ANNNNAAN 8-mers
4 | ATATGAAG | 0.0545 % of ANNNNAAN 8-mers | 0.0823 % of ANNNNAAN 8-mers | 0.0691 % of ANNNNAAN 8-mers | 0.0735 % of ANNNNAAN 8-mers
5 | ACATAAAG | 0.0934 % of ANNNNAAN 8-mers | 0.108 % of ANNNNAAN 8-mers | 0.0663 % of ANNNNAAN 8-mers | 0.0759 % of ANNNNAAN 8-mers
6 | AACGGAAG | 0.0168 % of ANNNNAAN 8-mers | 0.0259 % of ANNNNAAN 8-mers | 0.0164 % of ANNNNAAN 8-mers | 0.0206 % of ANNNNAAN 8-mers
7 | AAGGGAAT | 0.115 % of ANNNNAAN 8-mers | 0.121 % of ANNNNAAN 8-mers | 0.0765 % of ANNNNAAN 8-mers | 0.0908 % of ANNNNAAN 8-mers
8 | ACGCCAAT | 0.0137 % of ANNNNAAN 8-mers | 0.0184 % of ANNNNAAN 8-mers | 0.0195 % of ANNNNAAN 8-mers | 0.0256 % of ANNNNAAN 8-mers
9 | AGGAGAAG | 0.045 % of ANNNNAAN 8-mers | 0.0472 % of ANNNNAAN 8-mers | 0.0507 % of ANNNNAAN 8-mers | 0.0438 % of ANNNNAAN 8-mers
10 | AAAAGAAT | 0.0858 % of ANNNNAAN 8-mers | 0.088 % of ANNNNAAN 8-mers | 0.0937 % of ANNNNAAN 8-mers | 0.0817 % of ANNNNAAN 8-mers
11 | ACAATAAG | 0.0339 % of ANNNNAAN 8-mers | 0.042 % of ANNNNAAN 8-mers | 0.0375 % of ANNNNAAN 8-mers | 0.0396 % of ANNNNAAN 8-mers
12 | AGAAAAAA | 0.0767 % of ANNNNAAN 8-mers | 0.0857 % of ANNNNAAN 8-mers | 0.0812 % of ANNNNAAN 8-mers | 0.0561 % of ANNNNAAN 8-mers
13 | ACGTAAAT | 0.217 % of ANNNNAAN 8-mers | 0.172 % of ANNNNAAN 8-mers | 0.232 % of ANNNNAAN 8-mers | 0.147 % of ANNNNAAN 8-mers
14 | ATTTTAAG | 0.108 % of ANNNNAAN 8-mers | 0.131 % of ANNNNAAN 8-mers | 0.0964 % of ANNNNAAN 8-mers | 0.101 % of ANNNNAAN 8-mers
15 | ATGGCAAA | 0.0774 % of ANNNNAAN 8-mers | 0.057 % of ANNNNAAN 8-mers | 0.113 % of ANNNNAAN 8-mers | 0.0776 % of ANNNNAAN 8-mers
16 | AAGGCAAC | 0.0187 % of ANNNNAAN 8-mers | 0.0167 % of ANNNNAAN 8-mers | 0.0195 % of ANNNNAAN 8-mers | 0.0264 % of ANNNNAAN 8-mers
17 | AGTAAAAG | 0.061 % of ANNNNAAN 8-mers | 0.0662 % of ANNNNAAN 8-mers | 0.0913 % of ANNNNAAN 8-mers | 0.0578 % of ANNNNAAN 8-mers
18 | ATTCTAAA | 0.0946 % of ANNNNAAN 8-mers | 0.123 % of ANNNNAAN 8-mers | 0.0542 % of ANNNNAAN 8-mers | 0.0726 % of ANNNNAAN 8-mers
19 | AATCGAAT | 0.087 % of ANNNNAAN 8-mers | 0.0926 % of ANNNNAAN 8-mers | 0.078 % of ANNNNAAN 8-mers | 0.0916 % of ANNNNAAN 8-mers
20 | ATCACAAC | 0.0194 % of ANNNNAAN 8-mers | 0.0242 % of ANNNNAAN 8-mers | 0.0222 % of ANNNNAAN 8-mers | 0.0165 % of ANNNNAAN 8-mers
21 | AACCAAAC | 0.0248 % of ANNNNAAN 8-mers | 0.0236 % of ANNNNAAN 8-mers | 0.0437 % of ANNNNAAN 8-mers | 0.0239 % of ANNNNAAN 8-mers
22 | AATTGAAG | 0.069 % of ANNNNAAN 8-mers | 0.0725 % of ANNNNAAN 8-mers | 0.0624 % of ANNNNAAN 8-mers | 0.052 % of ANNNNAAN 8-mers
23 | ATCTGAAA | 0.0374 % of ANNNNAAN 8-mers | 0.046 % of ANNNNAAN 8-mers | 0.0472 % of ANNNNAAN 8-mers | 0.0545 % of ANNNNAAN 8-mers
